# Measurements published in the supplement of paper PMC6555819.
# How the values were obtained:
# Assay in all cases: PBM binding z-score (relative to random genomic background probes); higher = stronger binding; sequences stand for … in GC…GCGATTGACAGCGTAGAATGAAGG
# [1] = test system: FXR:RXRa (NR concentration 270 nM, RXRa partner concentration 90 nM)
# Procedure, shortened: (§1)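 For binding z-scores, the reference was random background probes on custom Agilent 4×180K protein-binding microarrays. These arrays were incubated 1 h with ligand-free nuclear receptor dimers in PBS pH 7.4, 2% milk, 0.02% Triton X-100, 1 mM DTT, 0.2 mg/mL BSA and 0.4 mg/ml salmon testes DNA. Fluorescence was scanned after antibody detection of each partner (one per run) and regression-normalized.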
# [2] = test system: LXRa:RXRa (NR concentration 270 nM, RXRa partner concentration 90 nM)
# Procedure, shortened: as §1
# [3] = test system: LXRa homodimer (NR concentration 270 nM)
# Procedure, shortened: as §1
# [4] = test system: LXRb:RXRa (NR concentration 270 nM, RXRa partner concentration 90 nM)
# Procedure, shortened: as §1
# [5] = test system: LXRb homodimer (NR concentration 270 nM)
# Procedure, shortened: as §1
# [6] = test system: PPARa:RXRa (NR concentration 270 nM, RXRa partner concentration 90 nM)
# Procedure, shortened: as §1
# [7] = test system: PPARg:RXRa (NR concentration 180 nM, RXRa partner concentration 90 nM)
# Procedure, shortened: as §1
# [8] = test system: PPARg:RXRa 270nM:90nM, anti-RXR (NR concentration 270 nM, RXRa partner concentration 90 nM)
# Procedure, shortened: as §1
# [9] = test system: PPARg:RXRa 30nM:10nM, anti-RXR (NR concentration 30 nM, RXRa partner concentration 10 nM)
# Procedure, shortened: as §1
# [10] = test system: PPARg:RXRa 90nM:30nM, anti-RXR (NR concentration 90 nM, RXRa partner concentration 30 nM)
# Procedure, shortened: as §1
# [11] = test system: PPARg:RXRa DBDmut IVT, anti-RXR (DBD mutation: RXRa K156A/R161A, NR concentration 270 nM, RXRa partner concentration 90 nM)
# Procedure, shortened: as §1
# [12] = test system: PPARg:RXRa IVT, anti-PPARg (NR concentration 270 nM, RXRa partner concentration 90 nM)
# Procedure, shortened: as §1
# [13] = test system: PPARg DBDmut:RXRa IVT, anti-PPARg (DBD mutation: PPARg1 K132A/R137A, NR concentration 270 nM, RXRa partner concentration 90 nM)
# Procedure, shortened: as §1
# [14] = test system: PPARg DBDmut IVT, anti-PPARg (DBD mutation: PPARg1 K132A/R137A, NR concentration 270 nM)
# Procedure, shortened: as §1
# [15] = test system: PPARg homodimer (NR concentration 180 nM)
# Procedure, shortened: as §1
# [16] = test system: PXR:RXRa (NR concentration 270 nM, RXRa partner concentration 90 nM)
# Procedure, shortened: as §1
# [17] = test system: PXR homodimer (NR concentration 270 nM)
# Procedure, shortened: as §1
# [18] = test system: RARa:RXR (NR concentration 270 nM, RXRa partner concentration 90 nM)
# Procedure, shortened: as §1
# [19] = test system: RARa homodimer (NR concentration 270 nM)
# Procedure, shortened: as §1
# [20] = test system: RARb:RXRa (NR concentration 270 nM, RXRa partner concentration 90 nM)
# Procedure, shortened: as §1
Sequence,PBM binding z-score [1],PBM binding z-score [2],PBM binding z-score [3],PBM binding z-score [4],PBM binding z-score [5],PBM binding z-score [6],PBM binding z-score [7],PBM binding z-score [8],PBM binding z-score [9],PBM binding z-score [10],PBM binding z-score [11],PBM binding z-score [12],PBM binding z-score [13],PBM binding z-score [14],PBM binding z-score [15],PBM binding z-score [16],PBM binding z-score [17],PBM binding z-score [18],PBM binding z-score [19],PBM binding z-score [20]
ACAGACAGGTGATAAAGGTAACTCAGGCTATCAT,-0.11,-0.0181,-0.44,0.128,-0.23,0.763,1.15,1.47,0.377,1.35,-0.135,0.46,-0.885,-0.537,0.207,-0.0528,0.0239,0.267,-0.124,0.423
GCTAGTTGGTCAGTAAAAGGTCACCCACCGGTCG,3.38,4.1,4.23,3.6,0.649,4.11,2.48,4.29,2.04,3.67,0.689,2.81,0.204,-0.0831,5.31,4.84,1.27,5.99,3.9,4.28
GCAGACAGGTGAAACGCAGATAACTCAGGGTGGC,-0.337,-0.00809,-0.429,-0.285,-0.813,0.654,1.04,-0.0865,-0.367,-0.137,1.09,0.225,0.243,-0.959,0.214,-0.239,-0.278,-0.0859,-0.365,0.56
TCTAGCCGGCCAGAGGGTCACTCAAGAGGTACGG,1.12,0.885,-0.666,1.07,-1.11,2.03,0.575,1.57,1.39,1.44,0.224,-0.0177,-0.893,-1.23,0.24,1.48,-0.354,2.24,-0.43,2.08
CAGACTGGGGCAAAGGTTACCATACTCAGTACGA,2.11,2.13,0.0267,2.49,-0.226,5.94,10.9,8.6,9.03,10.1,5.78,6.11,0.811,-0.289,1.61,2.57,0.354,3.86,0.632,2.66
CACACTAGGTCAAGGTCAAAGTCGGTTTGTGCCA,7.12,6.07,5.26,4.87,2.5,5.71,8.74,7.44,5.6,7.61,7.8,8.02,6.91,5.72,7.79,5.54,4.08,5.87,3.51,5.03
CGAACTAGGTCACAGAGGTCAAAGTCCGTGCGTA,7.51,6.91,7.06,6.5,1.96,6.56,10.2,8.5,7.02,8.62,8.62,8.94,8.99,6.82,9.8,6.92,13.2,7.77,5.26,5.23
CCCAGTTGGTCAAGGTCACACACGCTATAGGTAC,4.07,4.03,2.72,3.8,0.738,4.18,3.3,3.56,1.14,2.57,1.74,3.31,2.05,0.443,4.04,4.46,3.52,4.63,2.32,4.24
ATCGAAAGGTCGACGAGGTGGGTATACACCGTTT,3.58,3.27,0.14,2.55,0.209,4.1,2.2,2.89,0.706,1.6,0.15,1.75,0.733,1.26,1.34,2.6,0.341,2.98,-0.0132,3.68
CAAACTAGGTCAGGAGGTCAAAGTCCGCTTCCCG,5.51,5.22,4.23,4.39,1.11,5.91,8.99,7.3,5.95,7.43,7.85,8.07,2.42,1.18,6,5.16,2.29,6.31,1.8,4.92
ACAGACAGGTGAGGAAGGTAACTCAGGCTATCAT,0.118,-0.0457,-0.223,0.105,-0.143,0.173,0.575,-0.276,0.0158,-0.414,0.129,0.785,0.395,-0.587,-0.277,-0.058,-0.158,0.108,0.0819,0.494
TATACAGGGTCAAAGACCAGAGTACGAATGTCGA,7.01,5.81,2.11,4.83,2.31,5.9,6.65,5.94,3.43,5.01,2.05,4.19,1.75,1.67,1.9,3.65,0.419,4.04,0.668,4.25
CCTATTAGTTGTCCATAAGGGCAACCGAAGCTCG,0.902,0.553,0.8,0.558,1.17,0.459,0.174,0.706,-0.0798,0.365,0.332,0.804,0.706,1.02,1.69,0.563,0.996,1.1,2.11,1.44
